The text below walks through data of PubChem BioAssay.

Activity calls are given as the source filed them.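 How the source made its calls, unless noted: active means inhibition at or above 50% at 10 µM; inactive means inhibition below 50%.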

A short description of experiment [1]: inhibitors of TNFa-induced NFkB p65 translocation, primary screen, imaging, HUVEC, MLSMR starter and 10KST1 sets (AID 438;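 active means inhibition above 20% together with a positive visual image hit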;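 further: compound added about 3h40 before a 20 min TNFalpha stimulation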;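 on inhibition: signal is the nuclear over cytoplasmic p65 intensity ratio per well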). The following applies: HUVEC TNFa-induced p65 nuclear translocation; cell count: measured here: nuclei count (cytotoxicity indicator), at 2.08 µM; inhibition: at 2 µM, stronger effect = higher value, 0% TNFa-plus-vehicle, 100% no-TNFa wells.
The nature of experiment [2]: reduction of polyQ htt aggregates in cells – imaging, exon1htt(103Q)mCFP cells, high-content imaging, primary screen (AID 483;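 active means visual image review flags a hit and inhibition of aggregation exceeds 20%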;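 further: compound exposure lasted 3 days before fixation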;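 on nuclei count: percent of the per-plate median nuclei count of sample wells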). The conditions noted are these: exon1htt(103Q)mCFP cell line, aggregate imaging, at 2 µM; inhibition of aggregation: stronger effect = higher value; nuclei count: measured here: cell count, toxicity.
Experiment [3] is described as follows: endothelial E-selectin expression blockers – imaging, HUVEC, immunofluorescence, MLSMR starter and 10KST1 sets, primary screen (AID 487;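 active means visually confirmed hit in the image check and inhibition above 20%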;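 on inhibition: signal is fraction of cell area covered by stained E-selectin grains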;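 on nuclei count: 100% = median nuclei count of all wells on the same plate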). The following applies: HUVEC TNFalpha-induced E-selectin immunofluorescence imaging, at 2 µM; inhibition: stronger effect = higher value; nuclei count: measured here: cell number, toxicity.
Experiment [4] addresses Voltage-gated potassium channel subunit beta-2 (Rattus norvegicus) (UniProt P62483). The experiment can be described thus: inhibitors of rat Kvbeta2 reductase activity – biochemical, NADPH fluorescence, primary screen (AID 622;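 active means fluorescence slope higher than the sample average by over 3 SD, cut at about -0.22 in these data, passing the limit was not always enough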;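 further: slope of raw intensity against log time taken from 70 to 1610 s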). The conditions noted are these: recombinant KvBeta, 4-cyanobenzaldehyde reduction, at 10 µM, stronger effect = higher value.
The target is the same in experiment [5]. Put plainly: enhancers of rat Kvbeta2 NADPH turnover – biochemical, NADPH fluorescence, primary screen (AID 623;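 active means NADPH fluorescence slope more negative than the mean of all samples by about 3 SD, 99.7% confidence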;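 further: fluorescence intensity change per second fitted from 20 to 320 s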). The following applies: Recombinant KvBeta, NADPH fluorescence decrease slope, 10 min; at 10 µM; stronger effect = lower value.
The target in experiment [6] is Alpha-2C adrenergic receptor (Homo sapiens) (UniProt P18825). The experiment can be described thus: compounds altering alpha2C-coupled GIRK flux – cell-based, HEK293 alpha2C/GIRK1/2, thallium flux, primary screen (AID 624;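 active means fluorescence slope after compound addition differing from the mean of all screened samples at 99.7% confidence, in either direction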;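 further: slope of fluorescence ratio to pre-addition baseline per second over 15 to 24 s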). The following applies: thallium flux BTC fluorescence, at 10 µM, actives lie on both sides.
Sequence of Alpha-2C adrenergic receptor (Homo sapiens) (P18825 whole entry, looked up): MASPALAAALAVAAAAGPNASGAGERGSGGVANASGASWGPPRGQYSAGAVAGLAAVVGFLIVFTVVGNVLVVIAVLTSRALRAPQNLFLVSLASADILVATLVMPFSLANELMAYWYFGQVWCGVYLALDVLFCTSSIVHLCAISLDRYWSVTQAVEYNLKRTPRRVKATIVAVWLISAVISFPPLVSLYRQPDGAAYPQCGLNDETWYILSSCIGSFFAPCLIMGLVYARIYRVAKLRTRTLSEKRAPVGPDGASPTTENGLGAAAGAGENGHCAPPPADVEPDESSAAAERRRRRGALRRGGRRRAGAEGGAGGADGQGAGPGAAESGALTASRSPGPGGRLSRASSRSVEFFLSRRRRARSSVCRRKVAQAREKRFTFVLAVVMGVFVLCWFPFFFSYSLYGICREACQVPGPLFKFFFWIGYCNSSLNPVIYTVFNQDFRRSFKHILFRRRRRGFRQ
Experiment [7] can be described thus: blockers of RIG-like receptor reporter activation – cell-based, Sendai virus stimulus, luciferase, 10K MLSCN set, TLR/RLR signaling modifier project, primary screen (AID 602276).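 Further: firefly luciferase from ISG56 promoter only with Renilla not read in this screen; 0% = Sendai virus plus DMSO and 100% = medium plus DMSO without virus.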 The conditions noted are these: HEK293 RL24 IRF3 luciferase reporter, at 10 µM, stronger effect = higher value.
The nature of experiment [8]: TLR3 IRF3 reporter activation blockers – cell-based, poly I:C stimulus, luciferase, 10K MLSCN set, primary screen (AID 602277;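 active means inhibition of the reporter signal at or above 50%; inactive means inhibition below 50%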). The conditions noted are these: HEK293-TLR3 RL24 IRF3 luciferase reporter, at 10 µM, stronger effect = higher value.

Sequence of Voltage-gated potassium channel subunit beta-2 (Rattus norvegicus) (P62483 whole entry, looked up): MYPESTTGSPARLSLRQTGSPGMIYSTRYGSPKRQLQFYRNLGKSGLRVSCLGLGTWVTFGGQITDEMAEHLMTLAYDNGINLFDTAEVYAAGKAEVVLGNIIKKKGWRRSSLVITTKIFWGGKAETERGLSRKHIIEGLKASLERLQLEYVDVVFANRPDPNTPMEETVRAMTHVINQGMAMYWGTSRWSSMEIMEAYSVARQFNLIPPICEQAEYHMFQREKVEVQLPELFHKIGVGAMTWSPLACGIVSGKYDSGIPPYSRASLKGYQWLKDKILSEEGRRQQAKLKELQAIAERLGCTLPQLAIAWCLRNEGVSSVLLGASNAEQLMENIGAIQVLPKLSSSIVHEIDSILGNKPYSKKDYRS

On to `Cn1cc(C(=O)c2ccc(F)cc2)cc1-c1nc2ccccc2n1C`, for which, in experiment [1], the cell count was 357. Moreover, the inhibition was -6.3% (inactive) in experiment [1], 5.7% (inactive) in experiment [3], 3.11% (inactive) in experiment [7] and -17.9% (inactive) in experiment [8]. The inhibition of aggregation in experiment [2] was 23.1% (inactive). Also, the nuclei count in experiment [2] was 86.8%; in experiment [3], 83%. In addition, in experiment [4], the fluorescence slope is -0.59 (inactive). Besides, the NADPH fluorescence slope in experiment [5] is -4.1e-05 (inactive). In addition, the slope in experiment [6] was 0.0041 (inactive).
Take `COc1ccc(CCNc2oc(COc3ccccc3Cl)nc2C#N)cc1OC`: the cell count in experiment [1] was 643. The inhibition in experiment [1] was 0.3% (inactive); in experiment [3], -24.6% (inactive); in experiment [7], 1.77% (inactive); in experiment [8] it was -11% (inactive). For the same compound, the inhibition of aggregation in experiment [2] was -3% (inactive). Besides, the nuclei count was 99.9% in experiment [2] and 109% in experiment [3]. Further, the fluorescence slope in experiment [4] was -0.462 (inactive). Besides, the NADPH fluorescence slope in experiment [5] is -5.7e-05 (inactive). The slope in experiment [6] was 0.00453 (inactive).
With `COCc1ccccc1Cn1cnc2c1c(=O)n(C)c(=O)n2C`, the cell count in experiment [1] came to 346. The inhibition in experiment [1] was 2% (inactive); in experiment [3], 25.6% (inactive); in experiment [7], 2.14% (inactive); in experiment [8] it was 12.6% (inactive). Also, in experiment [2], the inhibition of aggregation is -1.8% (inactive). The results for the nuclei count in experiment [2] and in experiment [3] were 107% and 112%, respectively. In addition, the fluorescence slope in experiment [4] is -0.469 (inactive). In addition, in experiment [5], the NADPH fluorescence slope is -3.6e-05 (inactive). In addition, the slope in experiment [6] was 0.00626 (inactive).
`CCc1nnc(NC(=O)CN2CCN(c3ccccc3OC)CC2)s1`: the cell count in experiment [1] was determined as 287. The inhibition in experiment [1] is 6.2% (inactive); in experiment [3], 3.6% (inactive); in experiment [7], 7.27% (inactive); in experiment [8], 27.9% (inactive). The inhibition of aggregation in experiment [2] is -10% (inactive). For the same compound, the nuclei count came to 102% in experiment [2] and 97.4% in experiment [3]. The fluorescence slope in experiment [4] is -0.616 (inactive). In experiment [5], the NADPH fluorescence slope is -2e-05 (inactive). Also, in experiment [6], the slope was 0.00643 (inactive).
For the compound `CCOC(=O)C1=C(C)NC(C)=C(C(=O)OCC)C1c1cc(N)ccc1OC(F)F`, the cell count in experiment [1] amounted to 181. The inhibition in experiment [1] was -11% (inactive); in experiment [3] it was -12.2% (inactive); in experiment [7], 8.52% (inactive); in experiment [8] it was 28.4% (inactive). Besides, in experiment [2], the inhibition of aggregation was 22.6% (inactive). Also, the values for the nuclei count in experiment [2] and in experiment [3] were 83.8% and 96.5%, respectively. Further, in experiment [4], the fluorescence slope is -0.445 (inactive). The NADPH fluorescence slope in experiment [5] was 4.3e-05 (inactive). In addition, the slope in experiment [6] was 0.00592 (inactive).
As to `O=C(c1ccco1)N1CCN(/C(=N/S(=O)(=O)c2cccs2)c2ccccc2Cl)CC1`, in experiment [1], the cell count was 852. In addition, the inhibition in experiment [1] was -5.6% (inactive); in experiment [3], 33.2% (inactive); in experiment [7], -2.11% (inactive); in experiment [8] it was 12.2% (inactive). For the same compound, in experiment [2], the inhibition of aggregation is 2.4% (inactive). For the same compound, the nuclei count in experiment [2] is 103%; in experiment [3], 95.1%. The fluorescence slope in experiment [4] is -0.491 (inactive). The NADPH fluorescence slope in experiment [5] is -5.1e-05 (inactive). Further, the slope in experiment [6] was 0.00477 (inactive).
`CCOc1ncccc1C(=O)OCC(=O)N1CC(=O)Nc2ccccc21`: the cell count in experiment [1] stood at 371. The inhibition in experiment [1] is 2.2% (inactive); in experiment [3] it was -9.8% (inactive); in experiment [7], 7.28% (inactive); in experiment [8], 22.7% (inactive). The inhibition of aggregation in experiment [2] is -21.8% (inactive). Further, the nuclei count in experiment [2] is 102%; in experiment [3], 111%. Besides, the fluorescence slope in experiment [4] was -0.486 (inactive). Besides, the NADPH fluorescence slope in experiment [5] is 3.8e-06 (inactive). For the same compound, in experiment [6], the slope was 0.00558 (inactive).
For `COc1cc(/C=N/n2cnnc2)ccc1OCC(=O)N1CCOCC1`, the cell count in experiment [1] was determined as 378. The inhibition in experiment [1] was -0.8% (inactive); in experiment [3], -4.3% (inactive); in experiment [7], 5.73% (inactive); in experiment [8], 19.7% (inactive). The inhibition of aggregation in experiment [2] is -5.1% (inactive). The figures for the nuclei count in experiment [2] and in experiment [3] were 125% and 112%, respectively. The fluorescence slope in experiment [4] is -0.245 (inactive). Further, in experiment [5], the NADPH fluorescence slope is 7.4e-07 (inactive). For the same compound, in experiment [6], the slope is 0.00585 (inactive).
For `CCC(=O)N1Cc2ccccc2-c2ccccc2C1=O`, the cell count in experiment [1] is 642. Also, the inhibition in experiment [1] was 3% (inactive); in experiment [3], 11% (inactive); in experiment [7] it was 12.1% (inactive); in experiment [8] it was 12.9% (inactive). The inhibition of aggregation in experiment [2] is -14.4% (inactive). Moreover, the nuclei count in experiment [2] is 98.3%; in experiment [3] it was 126%. For the same compound, the fluorescence slope in experiment [4] was -0.618 (inactive). Also, the NADPH fluorescence slope in experiment [5] was -1.2e-05 (inactive). For the same compound, the slope in experiment [6] was 0.006 (inactive).
As to `Cc1nnc(SCc2ccccc2)n1N`, in experiment [1], the cell count is 465. Also, the inhibition in experiment [1] is 2.9% (inactive); in experiment [3], -16.8% (inactive); in experiment [7] it was 16.3% (inactive); in experiment [8], 16.6% (inactive). Moreover, the inhibition of aggregation in experiment [2] is -11.7% (inactive). Further, the nuclei count in experiment [2] turned out to be 101%; in experiment [3] it was 119%. Further, the fluorescence slope in experiment [4] is -0.494 (inactive). Further, the NADPH fluorescence slope in experiment [5] is -4.1e-05 (inactive). In addition, the slope in experiment [6] was 0.00525 (inactive).
On to `CC(=O)c1cccc(NC(=O)N2CCCc3ccccc32)c1`, for which, in experiment [1], the cell count worked out at 334. Also, the inhibition was 2% (inactive) in experiment [1], -43.9% (inactive) in experiment [3], 9.66% (inactive) in experiment [7] and -1.85% (inactive) in experiment [8]. Besides, the inhibition of aggregation in experiment [2] was -9.8% (inactive). The nuclei count in experiment [2] was found to be 95.3%; in experiment [3], 120%. Also, the fluorescence slope in experiment [4] was -0.622 (inactive). Also, in experiment [5], the NADPH fluorescence slope was 3.7e-06 (inactive). In addition, in experiment [6], the slope is 0.00357 (inactive).
As for `COC1CCCCC1Nc1cccc(SC)c1` (centres undefined), in experiment [1], the cell count was 411. The inhibition in experiment [1] is 0.6% (inactive); in experiment [3] it was -65.5% (inactive); in experiment [7], 12.1% (inactive); in experiment [8] it was 19.8% (inactive). Also, the inhibition of aggregation in experiment [2] is -6.7% (inactive). The nuclei count in experiment [2] is 90.9%; in experiment [3], 120%. In experiment [4], the fluorescence slope was -0.414 (inactive). Also, the NADPH fluorescence slope in experiment [5] was -2.4e-05 (inactive). For the same compound, the slope in experiment [6] is 0.0037 (inactive).
Regarding `CN(C)CCCOC(=O)CCc1ccccc1`, the cell count in experiment [1] was determined as 317. Moreover, the inhibition in experiment [1] was -11.5% (inactive); in experiment [3], -26.3% (inactive); in experiment [7], -0.368% (inactive); in experiment [8] it was 5.94% (inactive). Further, in experiment [2], the inhibition of aggregation was 4.5% (inactive). In addition, the values for the nuclei count in experiment [2] and in experiment [3] were 95.6% and 111%, respectively. Besides, the fluorescence slope in experiment [4] is -0.312 (inactive). Further, in experiment [5], the NADPH fluorescence slope is -3.9e-05 (inactive). For the same compound, the slope in experiment [6] is 0.00462 (inactive).
For the compound `CCCOC(=O)c1ccc(-c2c(C)noc2-c2ccc(OC)cc2O)o1`, the cell count in experiment [1] was found to be 162. The inhibition in experiment [1] was -6.3% (inactive); in experiment [3] it was 0.4% (inactive); in experiment [7], 1.25% (inactive); in experiment [8], 2.32% (inactive). Also, in experiment [2], the inhibition of aggregation was 1.9% (inactive). Further, the nuclei count in experiment [2] came to 106%; in experiment [3], 87%. Moreover, in experiment [4], the fluorescence slope was -0.495 (inactive). Also, the NADPH fluorescence slope in experiment [5] is -3.7e-05 (inactive). Moreover, the slope in experiment [6] is 0.00302 (inactive).
